PubChem BioAssay
For some of these results: Potency and affinity values are given separately. Calls of active or inactive are those of the source.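 How the source made its calls, unless noted: active means primary screen activator hit with a dose response curve and TRPC4 channel activation at any tested dose; inactive means no activation, no dose response, or not a primary hit.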

Legend:
[1] = system: TRPC4 beta (transient receptor potential cation channel C4), mouse; test: TRPC4 cation channel opening, retest – cell-based, Fluo4 calcium, HEK293 TRPC4beta/mu-opioid, duplicates, 10 µM, confirmation (AID 2426;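 active means fluorescence ratio normalized to control raised more than 50% in primary screen plus both repeat runs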;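 on activation: percent rise of integrated ratio over buffer wells lacking compound which define 0%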); conditions: Fluo4 calcium fluorescence, at 10 µM; hits give high values
[2] = system: transient receptor potential cation channel C4 beta (TRPC4), mouse; test: TRPC4 cation channel opening, second retest – cell-based, second round, Fluo4, HEK293 TRPC4beta/mu-opioid, 1 µM, confirmation (AID 2461;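 active means primary screen active and over 50% activation in each of two duplicate runs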); conditions: Fluo4 calcium fluorescence, at 1 µM; hits give high values
[3] = system: TRPC4 (transient receptor potential cation channel C4 beta), mouse; test: potentiation of DAMGO EC20 TRPC4 response – cell-based, second round, Fluo-4, HEK293 TRPC4beta/mu-opioid, 1 µM, confirmation (AID 2554;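 active means primary screen hit whose fluorescence ratio, in both repeats, exceeds the weak agonist control mean by 3 SD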); conditions: DAMGO EC20, Fluo-4 calcium flux, at 1 µM; hits give high values
[4] = system: TRPC4 beta (transient receptor potential cation channel C4), mouse; test: potentiation of DAMGO EC20 TRPC4 response – cell-based, Fluo-4, HEK293 TRPC4beta/mu-opioid, confirmation (AID 2555;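 active means primary screen hit whose calcium fluorescence ratio, in both repeats, exceeds the weak agonist control mean by 3 SD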); conditions: DAMGO EC20, Fluo-4 calcium flux, at 10 µM; hits give high values
[5] = target: Short transient receptor potential channel 4 (Mus musculus) (UniProt Q9QUQ5); test: blockers of DAMGO-evoked TRPC4 calcium flux – cell-based, Fluo4, HEK293 TRPC4beta/mu-opioid, confirmation (AID 2636;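 active means calcium signal cut by more than 3 SD below the full-agonist control yet still positive, in both repeats and the earlier primary screen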); conditions: at 10 µM; hits give high values
Sequence of Short transient receptor potential channel 4 (Mus musculus) (Q9QUQ5 whole entry, looked up): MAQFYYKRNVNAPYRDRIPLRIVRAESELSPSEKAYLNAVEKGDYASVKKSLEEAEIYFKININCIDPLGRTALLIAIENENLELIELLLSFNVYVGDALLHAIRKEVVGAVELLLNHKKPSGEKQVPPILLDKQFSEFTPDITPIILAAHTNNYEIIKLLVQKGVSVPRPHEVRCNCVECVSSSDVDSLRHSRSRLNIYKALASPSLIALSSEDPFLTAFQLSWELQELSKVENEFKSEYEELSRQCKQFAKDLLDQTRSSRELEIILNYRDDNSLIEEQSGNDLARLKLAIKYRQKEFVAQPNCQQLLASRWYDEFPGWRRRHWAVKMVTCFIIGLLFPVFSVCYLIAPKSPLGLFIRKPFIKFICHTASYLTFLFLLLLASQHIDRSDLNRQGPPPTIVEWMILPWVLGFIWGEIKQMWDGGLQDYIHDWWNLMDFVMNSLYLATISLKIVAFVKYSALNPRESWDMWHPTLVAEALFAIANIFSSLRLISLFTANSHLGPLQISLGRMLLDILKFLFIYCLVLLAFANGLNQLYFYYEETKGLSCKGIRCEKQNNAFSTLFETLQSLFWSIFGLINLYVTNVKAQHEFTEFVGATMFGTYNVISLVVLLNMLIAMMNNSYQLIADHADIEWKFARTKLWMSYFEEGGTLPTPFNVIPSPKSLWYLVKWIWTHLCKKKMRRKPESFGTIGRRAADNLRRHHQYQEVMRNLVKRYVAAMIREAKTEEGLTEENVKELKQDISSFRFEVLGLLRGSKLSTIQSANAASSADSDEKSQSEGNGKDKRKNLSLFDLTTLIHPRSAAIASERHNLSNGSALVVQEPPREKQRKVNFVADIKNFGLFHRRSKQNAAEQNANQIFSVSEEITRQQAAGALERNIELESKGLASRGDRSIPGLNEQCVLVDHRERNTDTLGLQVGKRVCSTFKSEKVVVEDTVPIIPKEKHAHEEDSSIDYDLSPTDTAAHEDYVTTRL

[6] = target: Short transient receptor potential channel 4 (Mus musculus) (UniProt Q9QUQ5); test: blockers of DAMGO-evoked TRPC4 calcium flux – cell-based, second round, Fluo4, HEK293 TRPC4beta/mu-opioid, 1 µM, confirmation (AID 2637;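 active means calcium signal ratio cut to more than 3 SD under the fully stimulated control mean yet still positive, in both repeats and the primary screen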); conditions: at 1 µM; hits give high values
[7] = target: Short transient receptor potential channel 4 (Mus musculus) (UniProt Q9QUQ5); test: calcium entry via TRPC4 opening agents – cell-based, HEK293 TRPC4/mu-opioid, Fluo-4 calcium, dose response (AID 434937)
[8] = target: Short transient receptor potential channel 4 (Mus musculus) (UniProt Q9QUQ5); test: potentiation of DAMGO-evoked TRPC4 calcium signal – cell-based, HEK293 TRPC4/mu-opioid, Fluo-4 calcium, EC20 DAMGO, dose response (AID 434941;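 active means earlier screen potentiator hit that boosts the TRPC4 ion channel at some dose, with a dose response; inactive means no potentiation, no dose response, or not a prior hit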;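 further: calcium entry triggered by an EC20 dose of DAMGO at the co-expressed mu-opioid receptor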)
[9] = target: Short transient receptor potential channel 4 (Mus musculus) (UniProt Q9QUQ5); test: block of DAMGO-driven TRPC4 calcium entry – cell-based, HEK293 TRPC4/mu-opioid, Fluo-4 calcium, dose response (AID 434942;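 active means primary screen inhibitor hit that blocks the TRPC4 channel at some tested dose, yielding a dose curve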)
[10] = target: Short transient receptor potential channel 6 (Mus musculus) (UniProt Q61143); test: TRPC6 blockade by TRPC4 inhibitor hits – cell-based, HEK293, membrane potential dye, duplicate, selectivity assay for TRPC4 inhibitor project, confirmation (AID 434948;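 active means active in primary screen and both duplicates, each dropping signal beyond three positive-control SD with fluorescence still positive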); conditions: HEK293 TRPC6, membrane potential dye fluorescence, at 10 µM, stimulated with maximal-effect acetylcholine; hits give high values
Sequence of Short transient receptor potential channel 6 (Mus musculus) (Q61143 whole entry, looked up): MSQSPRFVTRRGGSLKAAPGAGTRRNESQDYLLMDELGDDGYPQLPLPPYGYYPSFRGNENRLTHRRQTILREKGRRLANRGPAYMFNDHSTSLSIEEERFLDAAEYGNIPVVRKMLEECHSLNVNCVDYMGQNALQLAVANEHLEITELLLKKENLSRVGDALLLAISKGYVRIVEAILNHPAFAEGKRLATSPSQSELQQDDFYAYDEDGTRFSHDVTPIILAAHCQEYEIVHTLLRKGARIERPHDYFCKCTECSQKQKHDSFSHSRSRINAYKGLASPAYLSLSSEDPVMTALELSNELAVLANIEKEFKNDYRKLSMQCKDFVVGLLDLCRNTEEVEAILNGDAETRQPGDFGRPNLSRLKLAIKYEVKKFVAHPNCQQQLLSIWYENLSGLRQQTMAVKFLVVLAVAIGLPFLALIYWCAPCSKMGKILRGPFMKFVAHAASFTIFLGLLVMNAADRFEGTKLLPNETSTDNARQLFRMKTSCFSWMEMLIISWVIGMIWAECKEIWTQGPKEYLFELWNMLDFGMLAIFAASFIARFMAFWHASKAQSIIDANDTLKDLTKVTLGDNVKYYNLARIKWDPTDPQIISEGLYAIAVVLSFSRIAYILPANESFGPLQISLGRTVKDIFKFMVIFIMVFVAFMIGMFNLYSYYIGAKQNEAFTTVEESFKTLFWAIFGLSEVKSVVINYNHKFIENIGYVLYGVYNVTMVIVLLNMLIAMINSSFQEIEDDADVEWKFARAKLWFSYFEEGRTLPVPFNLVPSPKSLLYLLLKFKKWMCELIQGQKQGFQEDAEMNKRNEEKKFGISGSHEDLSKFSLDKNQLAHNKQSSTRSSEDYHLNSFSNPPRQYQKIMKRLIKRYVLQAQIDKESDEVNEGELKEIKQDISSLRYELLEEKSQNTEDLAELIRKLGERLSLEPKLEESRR

[11] = target: Short transient receptor potential channel 6 (Mus musculus) (UniProt Q61143); test: TRPC6 opening by TRPC4 activator hits – cell-based, HEK293, membrane potential dye, duplicate, selectivity assay for TRPC4 activator project, confirmation (AID 434950;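 active means membrane potential signal rise above negative control mean plus 3 SD in both duplicates, also active in the earlier TRPC4 screen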); conditions: HEK293 TRPC6, membrane potential fluorescence, at 10 µM; activation: hits give high values; outcome: activation
[12] = target: Short transient receptor potential channel 6 (Mus musculus) (UniProt Q61143); test: positive modulators of mouse TRPC6 channel – HEK293 cells, membrane potential dye, duplicate, selectivity assay for TRPC4 potentiator project, confirmation (AID 434952;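 active means compound raising the membrane signal above positive-control mean plus 3 SD in both repeats, and a primary screen hit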); conditions: HEK293 TRPC6, membrane potential dye fluorescence, at 10 µM, maximal acetylcholine added after compound; hits give high values
[13] = target: Short transient receptor potential channel 4 (Mus musculus) (UniProt Q9QUQ5); test: calcium flux activators in TRPC4/5HT1a cells, counter-screen for TRPC4 activator project, cell-based, second counter screen, HEK293 TRPC4/5HT1a, Fluo-4 (AID 434977;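 active means calcium signal rise above buffer-control mean plus 5 SD in both duplicates, and also a hit in the primary screen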); conditions: Fluo-4 calcium flux, at 10 µM; hits give high values
[14] = serotonin-gated TRPC4 signal block – cell-based, second counter screen, HEK293 TRPC4/5HT1a, Fluo-4, counter-screen for TRPC4 inhibitor project, confirmation (AID 434978;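 active means primary screen active whose calcium signal fell more than 3 SD beyond the full-serotonin control mean in both duplicate plates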;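 further: serotonin given first at submaximal then at maximal dose after compound preincubation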); conditions: Fluo-4 calcium flux, at 10 µM, serotonin added to trigger calcium flux; hits give high values
[15] = system: TRPC4 (mouse), co-expressed with 5HT1a in HEK293; test: enhancement of serotonin-evoked TRPC4 response – cell-based, second counter screen, HEK293 TRPC4/5HT1a, Fluo-4, counter-screen for TRPC4 potentiator project, confirmation (AID 434979;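 active means signal rise over 3 SD above mean of control wells given weak agonist, in both repeats and first screen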); conditions: Fluo-4 calcium flux, at 10 µM, serotonin added at its EC20 dose; hits give high values
[16] = nonspecific calcium rise without TRPC4 – cell-based, HEK293 mu-opioid receptor line, counter-screen for TRPC4 activator project, confirmation (AID 449723;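 active means hit in primary screen, with calcium signal over 5 SD above buffer well mean in both duplicates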;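 further: counter screen cells carry the mu-opioid receptor alone and lack TRPC4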); conditions: HEK293 mu-opioid cells, Fluo-4 calcium fluorescence, at 10 µM; hits give high values
[17] = nonspecific potentiation of DAMGO calcium response – cell-based, HEK293 mu-opioid receptor line, counter-screen for TRPC4 allosteric potentiator project, confirmation (AID 449724;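 active means calcium signal rise more than 3 SD above the low-dose agonist control mean, in both duplicate plates and the primary screen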); conditions: HEK293 mu-opioid receptor cells, Fluo-4 calcium flux, at 10 µM, compound added before EC20 DAMGO stimulus; hits give high values

CCOc1ccc(N=CNc2ccc(OCC)cc2)cc1
inactive: outcome [1] | outcome [2] | outcome [4] | outcome [5] | outcome [6] | outcome [7] | outcome [8] | outcome [9] | outcome [10] | outcome [11] | outcome [12] | outcome [13] | outcome [14] | outcome [16] | outcome [17]
active: potentiation [3] 18% | potentiation [15] 23%

CCN1CCN(c2c(Cl)cccc2NC(=O)c2cccs2)CC1
active: potentiation [3] 14% | potentiation [15] 20.9%
inactive: outcome [1] | outcome [2] | outcome [4] | outcome [5] | outcome [6] | outcome [7] | outcome [8] | outcome [9] | outcome [10] | outcome [11] | outcome [12] | outcome [13] | outcome [14] | outcome [16] | outcome [17]

COc1cccc(OCc2cc(C(=O)N3CCN(C)C(c4ccccc4)C3)no2)c1 (stereo not drawn)
active: potentiation [15] 16.7%
inactive: outcome [1] | outcome [2] | outcome [3] | outcome [4] | outcome [5] | outcome [6] | outcome [7] | outcome [8] | outcome [9] | outcome [10] | outcome [11] | outcome [12] | outcome [13] | outcome [14] | outcome [16] | outcome [17]

CCOC(=O)c1c(C(F)(F)C(F)(F)C(F)(F)C(F)(F)F)n[nH]c1C
inactive: outcome [1] | outcome [2] | outcome [3] | outcome [4] | outcome [5] | outcome [6] | outcome [7] | outcome [8] | outcome [9] | outcome [10] | outcome [11] | outcome [12] | outcome [13] | outcome [14] | outcome [15] | outcome [16] | outcome [17]

COc1ccc(C(=O)Nc2ccccc2N2CCN(C(=O)c3ccccc3)CC2)cc1Br
active: inhibition [5] 75%
inactive: outcome [1] | outcome [2] | outcome [3] | outcome [4] | outcome [6] | outcome [7] | outcome [8] | outcome [9] | outcome [10] | outcome [11] | outcome [12] | outcome [13] | outcome [14] | outcome [15] | outcome [16] | outcome [17]

CCOCCCn1cnc2c(c1=O)c1nc3ccccc3nc1n2-c1ccc(C)cc1
inactive: outcome [1] | outcome [2] | outcome [3] | outcome [4] | outcome [5] | outcome [6] | outcome [7] | outcome [8] | outcome [9] | outcome [10] | outcome [11] | outcome [12] | outcome [13] | outcome [14] | outcome [15] | outcome [16] | outcome [17]

O=C(NCc1cccs1)C12CC3CC(CC(C3)C1)C2
inactive: outcome [1] | outcome [2] | outcome [3] | outcome [4] | outcome [5] | outcome [6] | outcome [7] | outcome [8] | outcome [9] | outcome [10] | outcome [11] | outcome [12] | outcome [13] | outcome [14] | outcome [15] | outcome [16] | outcome [17]

Cc1cc(Nc2ccc3c(c2)OCCO3)c2ccccc2n1
inactive: outcome [1] | outcome [2] | outcome [3] | outcome [4] | outcome [5] | outcome [6] | outcome [7] | outcome [8] | outcome [9] | outcome [10] | outcome [11] | outcome [12] | outcome [13] | outcome [14] | outcome [15] | outcome [16] | outcome [17]

Cc1cc(OCC(=O)NNC(=S)NC(=O)c2cccs2)ccc1Cl
inactive: outcome [1] | outcome [2] | outcome [3] | outcome [4] | outcome [5] | outcome [6] | outcome [7] | outcome [8] | outcome [9] | outcome [10] | outcome [11] | outcome [12] | outcome [13] | outcome [14] | outcome [15] | outcome [16] | outcome [17]

O=C(Nc1nc(N2C(=O)c3ccccc3C2=O)n(-c2ccccc2)n1)c1ccc(Cl)cc1
inactive: outcome [1] | outcome [2] | outcome [3] | outcome [4] | outcome [5] | outcome [6] | outcome [7] | outcome [8] | outcome [9] | outcome [10] | outcome [11] | outcome [12] | outcome [13] | outcome [14] | outcome [15] | outcome [16] | outcome [17]

Cc1sc2nc(SCC(N)=O)n(C)c(=O)c2c1C
active: potentiation [4] 16% | potentiation [15] 26.5%
inactive: outcome [1] | outcome [2] | outcome [3] | outcome [5] | outcome [6] | outcome [7] | outcome [8] | outcome [9] | outcome [10] | outcome [11] | outcome [12] | outcome [13] | outcome [14] | outcome [16] | outcome [17]

COc1cc(Cl)c(S(=O)(=O)N2CCN(Cc3ccc4c(c3)OCO4)CC2)cc1Cl
active: potentiation [4] 10% | potentiation [15] 16.8%
inactive: outcome [1] | outcome [2] | outcome [3] | outcome [5] | outcome [6] | outcome [7] | outcome [8] | outcome [9] | outcome [10] | outcome [11] | outcome [12] | outcome [13] | outcome [14] | outcome [16] | outcome [17]

CC(C)n1c(SCC(=O)N2c3ccccc3Sc3ccccc32)nc2c1c(=O)n(C)c(=O)n2C
inactive: outcome [1] | outcome [2] | outcome [3] | outcome [4] | outcome [5] | outcome [6] | outcome [7] | outcome [8] | outcome [9] | outcome [10] | outcome [11] | outcome [12] | outcome [13] | outcome [14] | outcome [16] | outcome [17]
active: potentiation [15] 50.7%

COc1ccc(-n2cc(CNCc3cccnc3)c(-c3cccc(F)c3)n2)cc1
active: activation [1] 84%
inactive: outcome [2] | outcome [3] | outcome [4] | outcome [5] | outcome [6] | outcome [7] | outcome [8] | outcome [9] | outcome [10] | outcome [11] | outcome [12] | outcome [13] | outcome [14] | outcome [15] | outcome [16] | outcome [17]
